Out of some 52,000 sequences screened, about 210 (0.4%) were called active. Only a selection was taken, and actives are over-represented in it overall. A number with no mark means an inactive call.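 The calls were made as follows: active = gene whose silencing raises cell survival under the drug, median off-target-corrected z-score across its silencing RNAs 2 or more; inactive = the rest.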
Test: Resistance to Poly (ADP-Ribose) Polymerase inhibitor: Gene Identification via Genome-wide siRNA Screen
Details: mouse BRCA2 R2336H ES cells, olaparib, CellTiter-Glo viability; hits give high values
Excerpt: The role of Poly (ADP-Ribose) Polymerase (PARP) proteins in DNA repair has been elegantly utilized for the synthetic lethality-based treatment of BRCA-deficient tumors by PARP inhibitors. PARP inhibitors are now being used for treatment of BRCA-deficient breast and ovarian cancers. […] While several mechanisms of drug resistance have been identified, majority of these tumors develop drug resistance due to unknown causes. To identified novel regulators of chemo-resistance in BRCA2-mutated cells, we performed a genome wide siRNA library screen. We have found ES cells expressing a hypomorphic allele of BRCA2 to be hypersensitive to PAPP inhibitors (such as olaparib). We used ES cells expressing a mutant allele of BRCA2 that has a single amino acid substitution at position 2336 (arginine to histidine, R2336H). The screen was conducted using an Ambion (Thermo) Silencer Mouse Genome siRNA collection. The library targets 17,575 mouse genes with 3 siRNAs per gene. TET2 (E130014J05Rik) was identified as a top candidate.
Transfections were performed in 384 well plates (Corning 3707). Plates were coated with 0.1% gelatin in H2O overnight at ambient temperature. Gelatin solution was aspirated (BioTek EL406) and siRNAs were printed using a Bravo VPrep liquid handler integrated within a BioCel automation platform (Agilent). Cell viability was measured using CellTiter Glo (Promega). For transfections, […] of serum free media containing Lipofectamine RNAiMax […] was added to wells containing siRNA (0.8pmol). Lipid and siRNA were allowed to complex for 45 min at ambient temperature before addition of 1000 cells in DMEM, 30% FBS to yield final transfection mixtures containing 20 nM siRNA in DMEM, 15% FBS. PARPi (olaparib, AZD2281) was added 48 h post-transfection (500 nM) and viability (CellTiter Glo, Promega) was assayed 72 h later on a PerkinElmer Envision 2104 Multilabel plate reader. Ambion Silencer Select Negative Control #2 was incorporated on all screening plates (16 wells) and the median negative control value on each plate was used for normalization. An siRNA targeting Trp53 was used as a positive control. This control yielded a median protective effect of ~1.9 fold versus negative control throughout the screen. The median absolute deviation (MAD) based z-score was calculated for each siRNA. Genes were then ranked by taking the median value for all siRNAs tested against a given gene. Scores were also adjusted for seed-based off-target effects to help deprioritize likely false positives.

Sequence | z-score
AACAGCAUCUUUGUGGUCCTT against Ins1 | -0.451
GGGCAUCAGCAUUUGGUCATT against Pparbp | 1.17
GGAUGAGCUCAAGAAGUCCTT against Snrpa | -1.3
GCUUUUACAAGACCUGUUCTT against Pde2a | 1.02 (active)
GGACAUCCAUUCAAGGCCUTT against Rtn3 | 1.05
GGGAUCAUUAAACUUUUCCTT against Taf11 | 0.894
GGCACAGGGACCAUUGUUGTT against Hsd17b1 | 2.34 (active)
GGCCUUUCUGGAGAAGAUGTT against Stfa3 | -0.717
GGCAUCCGUGUGUCUCUAGTT against 5730457F11Rik | -2.13 (active)
GGGUGCUUAAUAAACAUAATT against Slc22a8 | 1.12
CGCCCAGUGCAAUUUUUUCTT against Gm592 | -0.745
GGAGAAGAUCGGAUGGCGATT against Itgb5 | -0.391
GGAGGUCGCUUCCUAUUACTT against Tat | 1.26 (active)
GGCUGUCUUGAUUUUGAUUTT against C3ar1 | -0.0188
CGUACAAGACCAACAGAAGTT against D8Ertd82e | 2.36
GACCGAGUUCAAAGCGAACTT against Atp5e | -2.59
GGAGAUGCUGGACUGCUUUTT against Htr1b | -0.751 (active)
CCGACAAAUAAAGGCUUUATT against Ddx52 | -0.0103
GGUCUAUACCAUCCUAUUGTT against Faim2 | -1.24
GGCAUAAAGUUGUUUACAGTT against 3110006P09Rik | 3.24 (active)
GGACGUGACAGACAUUAUUTT against Htr5b | -0.897
GCCUGUUCCGCCAUUCAUGTT against Fliih | -1.13
CGAUCUUCCAAACCCUCUUTT against Dhh | -0.652
GCAACACAUUUGAACCACUTT against Usp15 | 2.9 (active)
GGAUUUUUCUUUUGAGCGATT against Figf | -0.866
GGUGAAACUGAAUAAAAUCTT against 4931406C07Rik | 1.09
GGUUCACCUGUCAAGUGGATT against Hfe | 0.781

Sequence | z-score
GCAAGUAUUAAGUAUGACGTT against Vps13c | 0.194
GCCACCCACCUAAAAUCAATT against BC025872 | 0.573
GGAACUGAUGAAUAUUUCATT against Chrnb1 | 0.177 (active)
CCUGAAUUACCUCAUAUAUTT against Stat5b | 0.922
GGUUUUCUUAAAAUAGGAGTT against Tat | 3.69 (active)
GGACUCUUUUCUACGUGGATT against Klhl1 | 3.47 (active)
GGCCAAUUUGAAUAAUCUATT against Zfp119 | 0.0816
GCAGAGGAUAUAAAACAAGTT against Pde2a | 0.234 (active)
GGACUUGUCUUUGACACGCTT against Nt5c2 | 2.18
GCAUCAAAAUCGGUUUCUGTT against 4930526D03Rik | -0.28
CGCUGAAAUAAAGACCAGATT against 2400010G15Rik | 1.99 (active)
CCUCGUUCAUACGACAGAATT against BC062951 | -0.447
GGCUGAGAUCUGAAAUUGATT against Krt2-5 | 0.59
GCUUUUGAUAUUCCACGUUTT against Pole2 | -0.0546
GCUCAACAGACUCUGUACUTT against Igsf4d | 2.89
CCAGAACUUCCCAUUAAAATT against Alg8 | -0.0137
CCACUGAAGUUUUCAUUCUTT against Olfr1055 | 0.663
GGCCAACUGAUUAAGAAACTT against Chrnb1 | 2.28 (active)
CCUACAUUCACCAAAAGGUTT against Usp9y | 0.561
GGAAAAUGUUUUACCAAUGTT against 4930470D19Rik | 0.0823
GCGACAACGAUUUUGAAAUTT against Rsu1 | 0.756
GGGCCUUUGGAUGUUGCUATT against Abcc10 | 1.24
CCCAUUAUUGGCACUACAATT against LOC434285 | -0.98
GGCUGCCUCGAAAUUACAATT against Lamb3 | -1.79
GGGCUUCGAUGCUAUCAUCTT against 6430573F11Rik | 0.734
CGGACAUUGUUCUGUUUUCTT against Por | 1.14
GCCACCUCAAUGAAAGGAGTT against Slc23a1 | 0.609

Sequence | z-score
GGAGAUAAAGUCUUAUCACTT against 9130017N09Rik | 0.803
CGUCUCAACAGAGUUGGAGTT against Hrmt1l1 | 0.151
GGCUAAUGUAUCGUCUGAGTT against Asb16 | 0.422 (active)
GGUCUACGAGUUUAUUGCUTT against Phc1 | 0.722
GGCAUCACUGAUGAAUGAATT against Pacsin2 | -0.947 (active)
GGGACACAAUUCUUUGAAATT against G630009D10Rik | 0.375
GGGAAAUGGCUCAUACUGGTT against 2210010C04Rik | -0.608
GGCCUAUCUUCCCAGGAAATT against Mapk1 | 1.76 (active)
GGGUUCAAGAGAUGAUAUUTT against Usp11 | 2.47 (active)
GCAGGGACCGUCUAUAACUTT against Ptprb | -0.654
CGAGGGAUAAGAGUCUACGTT against D4Bwg1540e | -0.0629
CGAUUAUGACCGAUAUAGATT against Fusip1 | 0.823
CCUUCAUUUAUUCUACGAGTT against LOC244556 | 0.476
CGUGUGAGGUUUGUGAAAGTT against Gzmf | -2.41
GGCCUCCAGAAACAACUCGTT against Ndst2 | 1.44
GCCCAAUAUACUCUAAGGGTT against Cdh20 | 0.338
CCUGCAGCUGUAAAACCUGTT against Mt4 | -0.909
GGACACAAAUGACAUCAACTT against Ptpns1 | -0.156
CCUUCUGUAGUUGGAAUCATT against 1110038F21Rik | -0.558
CCCUGACGAAGCCAUACAUTT against Bcor | -1.33
GGAUCGCUCAUGGAUAUUUTT against Fus | -0.22 (active)
GCAUGAAAACACGUUUGGGTT against Hdac11 | 0.768
GCAAGCAGAUCUGAUAUCATT against 2700050F09Rik | 4.76 (active)
GGGCGACACAAGGUUUUUGTT against Kif3a | 1.13 (active)
GCACUUGGGUAAAAAACUCTT against Bcorl1 | 0.555
GCUCAGACCAUAGUUUCUATT against A930002I21Rik | 1.53
GGACGAACCUUUAUACCAGTT against Arhgef15 | -1.21

Sequence | z-score
GCGGGCAAUGCCUUAAAAGTT against D16Ertd607e | 0.194
GCAACAUGGCCCUUACCAUTT against Plcb2 | -0.797
CUCUCGAACAAUCAACCACTT against Olfr315 | -0.314
GCUUAACCGUUUUUUCAAATT against Tgif | 0.555
GGAACAGUCUGAAAUACACTT against Usp18 | 0.039 (active)
CCCUUGAAGAUCACUUAGCTT against Apln | 0.228
GCAAGUUAUCCAGCACUCATT against Ylpm1 | -1.57
GCAGCACCUUUGUGGUUCCTT against Ins2 | -0.904
CCCUAAUAGAACUAAUGAATT against Kpnb1 | -3.47
GGAUAACCUUAACUUCUGATT against 2810449C13Rik | 2.16
GGGUGUAUUCUGCUUUGUATT against 2600013N14Rik | -1.3
CGUGCUUAAGAGUCCACUATT against H3f3a | -1.43
CCAAUCUCUACCGUCUCCUTT against Camp | -0.0705
GGAUCUCUGUUUCUCAAAATT against Slc19a3 | 0.771
GGAAAACAGCUUUGAUUGGTT against E130009J12Rik | 1.42
GGUCAAAAGAAACAGGUGUTT against 2310047I15Rik | 0.438
GGUUGUUUAAACUCAGUUUTT against Slco4c1 | -1.83
GCUUGUGAAAAAUUAUGAGTT against Ipo7 | -1
GGUUUGAAAUCAGCAUGAUTT against A530065I17Rik | -0.647
GGUGUGCAUCAAGCGACUGTT against Cacng6 | 1.29
CCUUGGGACUGACUGUAAGTT against A230072I16Rik | 2.25
GCUGAAAUACCACUCUCCGTT against Chl1 | -1.28 (active)
GGCCAAAGAGGAGGAAAACTT against D5Bwg0834e | -0.569
GCCUUACUCUCUCAGUCCUTT against D930018N13 | -1.82
